PubChem BioAssay AID1159580 (chemical genetic matrix, 2015)
Several values for one entry are separate records, joined by “and”; a condition that tells them apart may be missing. Equal values may be shown once. The whole screen tested about 5,500 compounds, of which about 2,000 (36%) were called active. About 18% were inconclusive and are not listed. No stated cut-off is given here; in the data, active means normalized growth mostly below about 0.91 (no sharp cut-off); inconclusive means no clear call, values can overlap the other calls; inactive means mostly above about 0.92. The list shows a part of the results.

Experiment: chemical genetic growth profiling, strain panel (AID 1159580);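 further: tested at 20 µM; growth read once vehicle control cultures reached saturation at 30 °C; 1 = growth at the plate median or of vehicle wells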
Settings: S. cerevisiae deletion strains, growth OD

Measured: normalized growth

CCN(CC)CCOc1ccc(/C(=C(\Cl)c2ccccc2)c2ccccc2)cc1
0.0542 (active) and 0.924 (inactive): locus YHR030C, strain SLT2, stronger effect = lower value
inactive: locus YHR079C, strain IRE1, stronger effect = lower value 0.945 | locus YIL125W, strain kgd1, stronger effect = lower value 0.983 | locus YJR066W, strain TOR1, stronger effect = lower value 0.982
0.0616 (active) and 0.946 (inactive): locus YJL095W, strain BCK1, stronger effect = lower value
active: locus YAL013W, strain DEP1, stronger effect = lower value 0.0553 | locus YAL021C, strain ccr4, stronger effect = lower value 0.064 | locus YAL026C, strain drs2, stronger effect = lower value 0.0617 | locus YAL030W, strain snc1, stronger effect = lower value 0.076 | locus YBL061C, strain skt5, stronger effect = lower value 0.0714 | locus YBR009C, strain hhf1, stronger effect = lower value 0.0875 | locus YBR021W, strain FUR4, stronger effect = lower value 0.089 | locus YBR023C, strain chs3, stronger effect = lower value 0.0792 | locus YBR171W, strain sec66, stronger effect = lower value 0.17 | locus YBR229C, strain ROT2, stronger effect = lower value 0.0488 | locus YBR231C, strain swc5, stronger effect = lower value 0.0847 | locus YBR279W, strain paf1, stronger effect = lower value 0.265 | locus YCL011C, strain gbp2, stronger effect = lower value 0.0699 | locus YCL016C, strain dcc1, stronger effect = lower value 0.203 | locus YCL029C, strain bik1, stronger effect = lower value 0.0627 | locus YCL069W, strain vba3, stronger effect = lower value 0.11 | locus YCR088W, strain abp1, stronger effect = lower value 0.107 | locus YDL005C, strain med2, stronger effect = lower value 0.11 | locus YDL035C, strain GPR1, stronger effect = lower value 0.0517 | locus YDL040C, strain nat1, stronger effect = lower value 0.479 | locus YDL074C, strain BRE1, stronger effect = lower value 0.0809 | locus YDL101C, strain DUN1, stronger effect = lower value 0.0611 | locus YDL185W, strain tfp1, stronger effect = lower value 0.124 | locus YDL192W, strain arf1, stronger effect = lower value 0.0614 | locus YDR001C, strain nth1, stronger effect = lower value 0.216 | locus YDR069C, strain doa4, stronger effect = lower value 0.0706 | locus YDR101C, strain arx1, stronger effect = lower value 0.0624 | locus YDR137W, strain rgp1, stronger effect = lower value 1.41 [resistant] | locus YDR159W, strain sac3, stronger effect = lower value 0.105 | locus YDR162C, strain NBP2, stronger effect = lower value 0.0484 | locus YDR195W, strain ref2 0.235 | locus YDR297W, strain sur2, stronger effect = lower value 0.0942 | locus YDR318W, strain mcm21, stronger effect = lower value 0.0641 | locus YDR334W, strain swr1, stronger effect = lower value 0.0931 | locus YDR335W, strain msn5, stronger effect = lower value 0.093 | locus YDR388W, stronger effect = lower value 0.055 | locus YDR392W, strain spt3, stronger effect = lower value 0.0803 | locus YDR502C, strain sam2, stronger effect = lower value 0.0655 | locus YEL003W, strain gim4, stronger effect = lower value 0.133 | locus YEL037C, strain rad23, stronger effect = lower value 0.099 | locus YEL061C, strain CIN8 (second series), stronger effect = lower value 0.3 | locus YEL061C, strain CIN8, stronger effect = lower value 0.0516 | locus YER015W, strain faa2, stronger effect = lower value 0.143 | locus YER016W, strain bim1, stronger effect = lower value 0.218 | locus YER110C, stronger effect = lower value 0.0804 | locus YER111C, strain swi4, stronger effect = lower value 0.529 | locus YER155C, strain BEM2 (second series), stronger effect = lower value 0.851 | locus YER155C, strain BEM2, stronger effect = lower value 0.0653 | locus YER167W, strain BCK2, stronger effect = lower value 0.0512 | locus YFR010W, strain ubp6, stronger effect = lower value 0.0804 | locus YGL078C, strain dbp3, stronger effect = lower value 0.919 | locus YGL086W, strain mad1, stronger effect = lower value 0.0596 | locus YGL167C, strain pmr1, stronger effect = lower value 0.244 | locus YGL173C, strain kem1, stronger effect = lower value 0.497 | locus YGL227W, strain vid30, stronger effect = lower value 0.144 | locus YGL240W, strain doc1, stronger effect = lower value 0.228 | locus YGL248W, strain PDE1, stronger effect = lower value 0.0492 | locus YGL253W, strain hxk2, stronger effect = lower value 0.0662 | locus YGR135W, strain pre9, stronger effect = lower value 0.069 | locus YGR252W, strain gcn5, stronger effect = lower value 0.178 | locus YHR013C, strain ard1, stronger effect = lower value 0.134 | locus YHR027C, strain rpn1, stronger effect = lower value 0.109 | locus YHR079C, strain IRE1 (second series), stronger effect = lower value 0.0584 | locus YHR094C, strain hxt1, stronger effect = lower value 0.0617 | locus YHR129C, strain ARP1, stronger effect = lower value 0.0567 | locus YHR142W, strain chs7, stronger effect = lower value 0.08 | locus YHR200W, strain rpn10, stronger effect = lower value 0.0639 | locus YIL066C, strain RNR3, stronger effect = lower value 0.0508 | locus YIL073C, strain SPO22, stronger effect = lower value 0.106 | locus YIR030C, strain dcg1, stronger effect = lower value 0.0601 | locus YJL092W, strain hpr5, stronger effect = lower value 0.193 | locus YJL095W, strain BCK1 (second series), stronger effect = lower value 0.0616 | locus YJL115W, strain asf1, stronger effect = lower value 0.262 | locus YJL129C, strain trk1, stronger effect = lower value 0.158 | locus YJL134W, strain LCB3, stronger effect = lower value 0.0524 | locus YJL154C, strain vps35, stronger effect = lower value 0.095 | locus YJL164C, strain tpk1, stronger effect = lower value 0.0775 | locus YJL166W, strain qcr8, stronger effect = lower value 0.0887 | locus YJL168C, strain set2, stronger effect = lower value 0.0577 | locus YJL187C, strain SWE1 (second series), stronger effect = lower value 0.0519 | locus YJR043C, strain POL32, stronger effect = lower value 0.064
